# Data from the supplement of paper PMC9135407.
# “And” between values parts separate entries of the source, which are not always exact repeats. Equal entries are not always repeated. Structures can show the parent of a compound that is named as a salt. About 620 (11%) of roughly 5,800 compounds showed activity. The sample holds actives, similar compounds and a random draw of the others, so the mix is not that of the screen. Values without a mark were called inactive.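 How the source made its calls: active = score above a cut-off or among the top three wells of a plate; in these data no inactive exceeds 0.85.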
# System: primary human hepatic stellate cells (donor 1)
# Test: scaled lipid accumulation score (0 = DMSO-like, 1 = nortriptyline-like); higher = stronger HSC inactivation (lipid re-accumulation), active = hit call of the paper
# Conditions: 48 h
# [1] = library stock concentration: 1 mM
# [2] = library stock concentration: 2 mM
# [3] = library stock concentration: 3.33 mM
# [4] = library stock concentration: 10 mM
# [5] = library stock concentration: 400 uM
# [6] = library stock concentration: 80 uM
# [7] = library stock concentration: 5.2 mM
smiles,measurement,setting,value
CCCCCCCCCCCCCCCCOC[C@H](COP(=O)([O-])OCC[N+](C)(C)C)SC(=O)CCCCCC [Heptanoyl thio-PC],scaled lipid accumulation score,[1],0.071
Cn1cc(C2=C(c3c4n(c5ccccc35)CCC(CN)C4)C(=O)NC2=O)c2ccccc21 (stereo not drawn) [Bisindoylmaleimide X HCl salt (Ro 31-8425) (2 mM)],scaled lipid accumulation score,[2],≤ 0
CCCCn1c2ccc(O)cc2c2c3c(c(-c4ccccc4Cl)cc21)C(=O)NC3=O [Wee1 Inhibitor II],scaled lipid accumulation score,[3],≤ 0
Cn1cc(C2=C(c3cn(CCCSC(=N)N)c4ccccc34)C(=O)NC2=O)c2ccccc21 [Bisindolylmaleimide IX (mesylate)],scaled lipid accumulation score,[1],≤ 0
Cn1cc(C2=C(c3ccc(Cl)cc3Cl)C(=O)NC2=O)c2ccccc21 [listing 1 of 5 here],scaled lipid accumulation score,[4],1.03 (active)
Cn1cc(/C=C2\C(=O)Nc3cccnc32)c2ccccc21,scaled lipid accumulation score,[5],≤ -0.005
same,scaled lipid accumulation score,[2],0.002
same,scaled lipid accumulation score,[4],≤ -0.001 and ≤ -0.005
Cn1cc(C2=C(c3ccc(Cl)cc3Cl)C(=O)NC2=O)c2ccccc21 [listing 2 of 5 here],scaled lipid accumulation score,[4],1.22 (active)
"NCCCn1cc(C2=C(c3c[nH]c4ccccc34)C(=O)NC2=O)c2ccccc21 [Bisindolylmaleimide III, Hydrochloride]",scaled lipid accumulation score,[3],≤ 0
Cn1cc(C2=C(c3cn(CCCSC(=N)N)c4ccccc34)C(=O)NC2=O)c2ccccc21 [Ro 31-8220 Mesylate],scaled lipid accumulation score,[3],≤ -0.009
same,scaled lipid accumulation score,[4],0.514
Cn1cc(C2=C(c3cn(CCCSC(=N)N)c4ccccc34)C(=O)NC2=O)c2ccccc21 [Ro 31-8220 mesylate],scaled lipid accumulation score,[4],≤ -0.001
Cn1cc(C2=C(c3c4n(c5ccccc35)CCC(CN)C4)C(=O)NC2=O)c2ccccc21 (stereo not drawn) [Bisindoylmaleimide X  HCl salt (Ro 31-8425) (10 mM)],scaled lipid accumulation score,[4],≤ -0.005
Cn1cc(C2=C(c3cn(CCCSC(=N)N)c4ccccc34)C(=O)NC2=O)c2ccccc21,scaled lipid accumulation score,[6],0.068
same,scaled lipid accumulation score,[5],0.267
same,scaled lipid accumulation score,[2],≤ 0
same,scaled lipid accumulation score,[3],≤ 0
same,scaled lipid accumulation score,[4],0.848
same,scaled lipid accumulation score,library stock concentration: 10.9 mM,0.832
O=C1NC(=O)C(c2cn(CCCO)c3ncccc23)=C1c1cnccn1 [GSK-3b Inhibitor XI],scaled lipid accumulation score,[3],0.065
Cn1cc(C2=C(c3ccc(Cl)cc3Cl)C(=O)NC2=O)c2ccccc21 [listing 3 of 5 here],scaled lipid accumulation score,[6],0.035
same,scaled lipid accumulation score,[5],≤ -0.009 and 0.379
same,scaled lipid accumulation score,[2],0.225
same,scaled lipid accumulation score,[3],0.555
same,scaled lipid accumulation score,[4],0.564
Cn1cc(C2=C(c3c4n(c5ccccc35)CCC(CN)C4)C(=O)NC2=O)c2ccccc21 (stereo not drawn) [Bisindoylmaleimide X HCl salt (Ro 31-8425) (0.4 mM)],scaled lipid accumulation score,[5],0.132
Cn1cc(C2=C(c3cn(CCCN)c4ccccc34)C(=O)NC2=O)c2ccccc21 [Bisindolylmaleimide VIII (acetate)],scaled lipid accumulation score,[1],≤ 0
Cn1cc(C2=C(c3ccc(Cl)cc3Cl)C(=O)NC2=O)c2ccccc21 [listing 4 of 5 here],scaled lipid accumulation score,[4],1.37 (active)
Cn1cc(C2=C(c3ccc(Cl)cc3Cl)C(=O)NC2=O)c2ccccc21 [listing 5 of 5 here],scaled lipid accumulation score,[2],1.13 (active)
same,scaled lipid accumulation score,[4],1.17 (active)
CCCCCCCCCCCCCCCC(=O)OCC [Palmitic Acid ethyl ester],scaled lipid accumulation score,[1],≤ 0
C[N+]1(C)C[C@H](O)C[C@H]1C(=O)[O-] [Betonicine],scaled lipid accumulation score,,≤ 0
CCCCC[C@H](O)/C=C/[C@H]1CCC(=O)[C@@H]1C/C=C\CCCC(=O)O [11-deoxy Prostaglandin E2],scaled lipid accumulation score,[1],0.072
CC[C@H](CO)Nc1nc(NCc2ccccc2O)c2ncn(C(C)C)c2n1 [Olomoucine II],scaled lipid accumulation score,[3],0.299
NC1=N[C@@]2(c3cc(NC(=O)c4ccc(F)cn4)ccc3F)COC[C@H]2CS1,scaled lipid accumulation score,[3],0.012
same,scaled lipid accumulation score,[4],0.209
C[C@]12CCC(=O)C=C1CC[C@@H]1[C@@H]2[C@@H](O)C[C@@]2(C)[C@H]1CC[C@]2(O)C(=O)COP(=O)(O)O [Hydrocortisone phosphate triethylamine],scaled lipid accumulation score,library stock concentration: 3.1 mM,≤ -0.001
CCOc1nc2cccc(C(=O)O)c2n1Cc1ccc(-c2ccccc2-c2noc(=O)[nH]2)cc1 [Azilsartan],scaled lipid accumulation score,[3],≤ 0
same,scaled lipid accumulation score,[4],≤ 0
CCCCC[C@H](O)/C=C/[C@H]1C(=O)C[C@H](O)[C@@H]1C/C=C/CCCC(=O)O [5-trans Prostaglandin D2],scaled lipid accumulation score,[1],≤ 0
COC(=O)C1=C(C)NC(C)=C(C(=O)OCCCN2CCC(c3ccccc3)(c3ccccc3)CC2)[C@@H]1c1cccc([N+](=O)[O-])c1 [(R)-(-)-Niguldipine hydrochloride],scaled lipid accumulation score,[4],≤ -0.006
C=C1C(=O)O[C@H]2[C@H]1CC/C(C)=C/CC[C@@]1(C)O[C@@H]21 [Parthenolide],scaled lipid accumulation score,,0.539
same,scaled lipid accumulation score,[4],0.317 and 0.269
same,scaled lipid accumulation score,library stock concentration: 20.1 mM,0.417
C=C1C(=O)O[C@@H]2/C=C(\C)CC/C=C(\C)CC[C@@H]12 [Costunolide],scaled lipid accumulation score,[3],≤ 0
same,scaled lipid accumulation score,[4],0.163 and ≤ -0.001
C=C1C(=O)OC2CC1C(OC(C)=O)C/C(C)=C/CC/C(C)=C/CC[C@]2(C)O (stereo partly drawn) [Crassin acetate],scaled lipid accumulation score,[4],1.04 (active)
C=C1C(=O)O[C@H]2[C@H]1CC/C(C)=C/CC[C@@]1(C)O[C@@H]21 [(-)-Parthenolide],scaled lipid accumulation score,[3],0.099
same,scaled lipid accumulation score,[4],0.534
CCCCCCCC/C=C\CCCCCCCCOC[C@H](COP(=O)([O-])OCC[N+](C)(C)C)OC(C)=O,scaled lipid accumulation score,[1],≤ -0.018
CC(=O)NCC(=O)N[C@H](CCC(=O)O)C(=O)O [N-Acetylglycyl-D-glutamic acid],scaled lipid accumulation score,[4],≤ 0
CN(C)CCCN1c2ccccc2CCc2ccc(Cl)cc21,scaled lipid accumulation score,[4],0.755
CN(C)CCCN1c2ccccc2CCc2ccc(Cl)cc21 [Clomipramine hydrochloride],scaled lipid accumulation score,library stock concentration: 5.7 mM,0.836
CN(C)CCCN1c2ccccc2CCc2ccccc21,scaled lipid accumulation score,[4],0.493
CN(C)CCN1C(=O)c2ccccc2N(C)c2ccccc21 [Dibenzepine HCl],scaled lipid accumulation score,library stock concentration: 6.8 mM,≤ 0
CN(C)CCCN1c2ccccc2CCc2ccccc21.Cl [Imipramine hydrochloride],scaled lipid accumulation score,[4],1.1 (active)
CN(C)CCCN1c2ccccc2CCc2ccc(Cl)cc21.Cl [Clomipramine hydrochloride] [listing 1 of 3 here],scaled lipid accumulation score,[4],1.01 (active)
CN(CCCN1c2ccccc2CCc2ccccc21)CC(=O)c1ccc(Cl)cc1,scaled lipid accumulation score,[4],0.191
CN(C)CCCN1c2ccccc2CCc2ccc(Cl)cc21.Cl [Clomipramine hydrochloride] [listing 2 of 3 here],scaled lipid accumulation score,,0.968 (active)
CN(C)CCCN1c2ccccc2CCc2ccccc21 [Imipramine HCl],scaled lipid accumulation score,library stock concentration: 7.1 mM,0.618
CN(C)CCCN1c2ccccc2CCc2ccc(Cl)cc21.Cl [Clomipramine hydrochloride] [listing 3 of 3 here],scaled lipid accumulation score,[4],1.31 (active)
CN(CCCN1c2ccccc2CCc2ccccc21)CC(=O)c1ccc(Cl)cc1 [Lofepramine],scaled lipid accumulation score,[4],0.323
CN(C)CCCN1c2ccccc2CCc2ccc(Cl)cc21 [Clomipramine HCl],scaled lipid accumulation score,[3],0.402
CN(C)CCCN1c2ccccc2CCc2ccccc21 [Imipramine hydrochloride],scaled lipid accumulation score,,0.652
same,scaled lipid accumulation score,library stock concentration: 6.3 mM,0.714
same,scaled lipid accumulation score,[4],0.59
C[C@@H]1CC[C@@]2(OC1)O[C@H]1C[C@H]3[C@@H]4CC=C5C[C@@H](O)CC[C@]5(C)[C@H]4CC[C@]3(C)[C@H]1[C@@H]2C [Diosgenin],scaled lipid accumulation score,[4],≤ -0.027
CCCCCCCCCCCCCCCC(=O)OC[C@@H](O)COP(=O)(O)O [1-Palmitoyl Lysophosphatidic Acid (sodium salt)],scaled lipid accumulation score,[1],0.001
CCCCCCCCCCCCCCCCOC[C@H](CO)SC(C)=O [2-thio-Acetyl MAGE],scaled lipid accumulation score,[1],≤ 0
"CCCCCC/C=C/C=C\CCCCCCCC(=O)O [9(Z),11(E)-Conjugated Linoleic Acid]",scaled lipid accumulation score,[1],0.029
CCCCCNC(=N)N/N=C/c1c[nH]c2ccc(OC)cc12 [Tegaserod],scaled lipid accumulation score,[4],≤ -0.027
CCCCCNC(=N)N/N=C/c1c[nH]c2ccc(OC)cc12,scaled lipid accumulation score,[4],0.13
CCCCCNC(=N)N/N=C/c1c[nH]c2ccc(OC)cc12 [Tegaserod maleate],scaled lipid accumulation score,[4],≤ -0.027
Cc1cc(-c2ccc(/N=N/c3ccc4c(S(=O)(=O)O)cc(S(=O)(=O)O)c(N)c4c3O)c(C)c2)ccc1/N=N/c1ccc2c(S(=O)(=O)O)cc(S(=O)(=O)O)c(N)c2c1O,scaled lipid accumulation score,[4],0.033
CCCCC[C@H](O)/C=C/[C@@H]1[C@H](C/C=C\CCCC(=O)O)[C@H](O)C[C@H]1O [8-iso Prostaglandin F2.beta.],scaled lipid accumulation score,[1],0.004
CN(C)CCCN1c2ccccc2CCc2ccc(Cl)cc21.Cl [Clomipramine HCl],scaled lipid accumulation score,[4],0.83 (active)
CC[N+]1(C)C2CCC1CC(OC(=O)C1CCC(C(=O)OC3CC4CCC(C3)[N+]4(C)CC)(c3ccccc3)c3ccccc31)C2 (stereo not drawn) [beta- Belladonnine dichloroethylate],scaled lipid accumulation score,,≤ 0
Cc1c(C(N)=O)cc([N+](=O)[O-])cc1[N+](=O)[O-] [Dinitolmide],scaled lipid accumulation score,[3],≤ 0
same,scaled lipid accumulation score,[4],≤ -0.001 and ≤ -0.027
NC1CONC1=O (racemic) [DL-Cycloserine],scaled lipid accumulation score,[4],≤ 0
COc1cc2nc(N(C)CCCNC(=O)C3CCCO3)nc(N)c2cc1OC (stereo not drawn) [Alfuzosin hydrochloride],scaled lipid accumulation score,,≤ 0
same,scaled lipid accumulation score,[4],0.274
COc1cc2nc(N3CCN(C(=O)C4CCCO4)CC3)nc(N)c2cc1OC (stereo not drawn) [Terazosin hydrochloride],scaled lipid accumulation score,,≤ 0
same,scaled lipid accumulation score,[4],≤ -0.006
COc1cc2nc(N3CCN(C(=O)c4ccco4)CC3)nc(N)c2cc1OC [Prazosin hydrochloride],scaled lipid accumulation score,,0.676
same,scaled lipid accumulation score,library stock concentration: 4.8 mM,0.682
same,scaled lipid accumulation score,[4],0.361 and 0.672
COc1cc2nc(N3CCN(C(=O)c4ccco4)CC3)nc(N)c2cc1OC [Prazosin],scaled lipid accumulation score,[4],1 (active)
COc1cc2nc(N3CCN(C(=O)c4ccco4)CC3)nc(N)c2cc1OC.Cl [Prazosin hydrochloride],scaled lipid accumulation score,[4],1.35 (active)
COc1cc2nc(N3CCN(C(=O)C4CCCO4)CC3)nc(N)c2cc1OC (stereo not drawn) [Terazosin],scaled lipid accumulation score,library stock concentration: 9.6 mM,≤ 0
same,scaled lipid accumulation score,[4],0.162
COc1cc2nc(N3CCN(C(=O)C4COc5ccccc5O4)CC3)nc(N)c2cc1OC (stereo not drawn) [Doxazosin Mesylate],scaled lipid accumulation score,[3],≤ 0
same,scaled lipid accumulation score,[4],0.473
COc1cc2nc(N3CCN(C(=O)c4ccco4)CC3)nc(N)c2cc1OC [Prazocin],scaled lipid accumulation score,library stock concentration: 13 mM,1.03 (active)
COc1cc2nc(N(C)CCCNC(=O)C3CCCO3)nc(N)c2cc1OC (stereo not drawn) [Alfluzosin],scaled lipid accumulation score,library stock concentration: 5.1 mM,≤ 0
COc1cc2nc(N3CCN(C(=O)c4ccco4)CC3)nc(N)c2cc1OC [Prazosin HCl],scaled lipid accumulation score,[7],0.728
COc1cc2nc(N3CCN(C(=O)C4COc5ccccc5O4)CC3)nc(N)c2cc1OC (stereo not drawn) [Doxazosin],scaled lipid accumulation score,[4],0.539
COc1cc2nc(N(C)CCCNC(=O)C3CCCO3)nc(N)c2cc1OC (stereo not drawn) [Alfluzocin],scaled lipid accumulation score,[4],0.025
COc1cc2nc(N(C)CCCNC(=O)C3CCCO3)nc(N)c2cc1OC (stereo not drawn) [Alfuzosin HCl],scaled lipid accumulation score,[3],≤ 0
same,scaled lipid accumulation score,[4],≤ 0
COc1cc2nc(N3CCN(C(=O)C4CCCO4)CC3)nc(N)c2cc1OC (stereo not drawn) [Terazosin HCl],scaled lipid accumulation score,[3],≤ 0
same,scaled lipid accumulation score,[7],0.009
same,scaled lipid accumulation score,[4],≤ 0
COc1cc2nc(N(C)CCCNC(=O)C3CCCO3)nc(N)c2cc1OC (stereo not drawn),scaled lipid accumulation score,[4],≤ 0
COc1cc2nc(N3CCN(C(=O)C4COc5ccccc5O4)CC3)nc(N)c2cc1OC (stereo not drawn) [Doxazosin mesylate],scaled lipid accumulation score,,≤ 0
same,scaled lipid accumulation score,library stock concentration: 4.4 mM,0.151
same,scaled lipid accumulation score,[4],0.85
